In the library only some 3.8% were active in any assay of this set; here they are far more common.
GCN5L2 inh: GCN5L2 (KAT2A) acetyltransferase inhibition. Q92830. GCN5L2 HAT assay, ThioGlo1 CoA-SH fluorescence. Potency, µM (titrated, usually from 58.9 µM), most hits filed as inhibitors. actives 0.21% (n = 390,000). AID 504327
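ThioGlo1-coupled HAT assay: 20nM GCN5L2, 70uM acetyl-CoA, 75uM H3(1-25) peptide, pH 7.5. Fluorescence read at 340/540nm at start and after 20 min at room temperature.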
TrxR1 substrate: is turned over as a substrate by rat TrxR1; O89049; purified TrxR1 substrate turnover, NADPH consumption readout; Potency, µM (titrated, usually from 114 µM); actives 0.01% (n = 390,000); AID 588456; note: nearly all actives have a fitted effect of over 50% in size
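Rat TrxR1, dispensed at 90 nM, was prereduced with 400 uM NADPH (final) for 5 min at ~22 deg C, then incubated with compound 15 min before 400 uM selenite. A first-read NADPH fluorescence drop versus no-compound background flagged substrates.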
Sfp inh: inhibitors of Bacillus subtilis Sfp phosphopantetheinyl transferase | Q9F4F7 | Biochemical Sfp PPTase activity, qHTS | Potency, µM, actives largely listed as inhibitors | actives 3.5% (n = 310,000) | AID 1490;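 note: the enzyme is Sfp with the accession as filed and its product quenches rhodamine fluorescence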
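Buffer: 50 mM Hepes-Na pH 7.6, 10 mM MgCl2, 0.01% Nonidet P-40, 0.01% BSA. Enzyme 15 nM, pre-exposed to compound 15 min; substrates then added and fluorescence change tracked over 30 min.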
rTrxR1 inhibitor: rat TrxR1 inhibition; AID 588453; O89049; actives 1% (n = 390,000); recombinant rTrxR1, NADPH fluorescence consumption, selenite substrate; Potency, µM (top dose mostly 114 µM), actives largely listed as inhibitors; note: nearly all actives have a fitted effect of over 65% in size
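Rat TrxR1 (90 nM in the dispensed reagent) was pre-reduced with 400 uM NADPH for 5 min at room temperature, then incubated with compound for 15 min. After 400 uM selenite was added, NADPH fluorescence (Ex 340/Em 450 nm) was followed for 8 min.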
VDR inh: vitamin D3 receptor (human) inhibition | P11473 | VDR-SRC2-3 peptide fluorescence polarization, 2 h | Potency, µM, hits mostly inhibitors | actives 0.93% (n = 400,000)
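After 23 nl compound addition and a short centrifugation, plates sat for 2 hours at ambient temperature; polarization of fluorescence then indicated loss of VDR binding to peptide SRC2-3.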
GLS inhibitor: glutaminase GLS (human) inhibition. Potency, µM (highest dose often 45.5 µM), usual class: inhibitors. GLS enzymatic activity, qHTS titration. AID 624170. actives 0.21% (n = 410,000). O94925
Target sequence (O94925 whole entry, looked up): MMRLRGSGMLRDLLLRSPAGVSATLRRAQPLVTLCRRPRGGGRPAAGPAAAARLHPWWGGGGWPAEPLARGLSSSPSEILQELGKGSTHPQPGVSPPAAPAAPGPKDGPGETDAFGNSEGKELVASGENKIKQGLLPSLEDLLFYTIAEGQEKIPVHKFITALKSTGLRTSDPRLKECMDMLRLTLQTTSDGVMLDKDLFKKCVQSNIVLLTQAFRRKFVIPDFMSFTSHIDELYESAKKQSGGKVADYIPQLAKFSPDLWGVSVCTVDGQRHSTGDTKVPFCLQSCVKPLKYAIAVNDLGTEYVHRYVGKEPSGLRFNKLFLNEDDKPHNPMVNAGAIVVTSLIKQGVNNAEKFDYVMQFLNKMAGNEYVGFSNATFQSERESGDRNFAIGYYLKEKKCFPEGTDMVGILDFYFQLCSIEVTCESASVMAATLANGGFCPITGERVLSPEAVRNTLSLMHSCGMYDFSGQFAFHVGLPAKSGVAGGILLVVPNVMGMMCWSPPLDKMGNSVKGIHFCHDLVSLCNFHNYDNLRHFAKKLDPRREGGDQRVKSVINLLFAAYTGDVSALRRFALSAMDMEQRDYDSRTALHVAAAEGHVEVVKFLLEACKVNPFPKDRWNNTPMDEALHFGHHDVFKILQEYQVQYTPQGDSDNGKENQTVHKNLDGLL
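Two-point fluorescence kinetic (t0, 30 min RT) for hKGA; glutamate detected via glutamate oxidase–HRP–Amplex Red. Substrate: 1 mM L-glutamine solution; buffer 45 mM KH2PO4, pH 8.2.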
USP1 UbRho: USP1-UAF1 deubiquitinase inhibition validated; Ub-Rhodamine cleavage, fluorescence kinetic read; AID 540327; Potency, µM (highest dose often 56.8 µM), usual class: inhibitors; shares compounds with VDR inh; actives 50% (n = 50)
VDR confirm: inhibits human vitamin D receptor, primary hit validation; shares compounds with VDR inh; VDR-coactivator inhibition assay, qHTS confirmation; Potency, µM, hits mostly inhibitors; actives 89% (n = 840); AID 602199
VDR FP fluor: blocks human VDR-coactivator binding in fluorescein assay | actives 48% (n = 840) | Potency, µM (doses to about 57.1 µM), hits mostly inhibitors | VDR-coactivator binding, fluorescein fluorescence polarization | shares compounds with VDR inh | AID 602200
VDR bla reporter: inhibits human VDR in beta-lactamase reporter cells; VDR beta-lactamase reporter cells, FRET ratio; cells co-treated with VDR agonist LG190178; shares compounds with VDR inh; actives 23% (n = 840); Potency, µM (top dose mostly 46.1 µM), hits mostly inhibitors
VDR viability: cell toxicity, VDR inhibitor hit counter-screen | Potency, µM (highest dose often 48.3 µM), most hits filed as cytotoxic | actives 18% (n = 840) | shares compounds with VDR inh | cytotoxicity counter-screen, cell viability, qHTS; note: nearly all actives have a fitted effect of over 75% in size
A number is an active result; n = inactive; u = inconclusive; x = no result given; ! = repeats disagree; [ ] = dose if it differs, or a comment. Calls come from the whole dose curve; as a rule, active = well fitted curve in the direction sought with a large enough effect; inconclusive = small, poorly fitted or top-dose-only effect, or another doubt; inactive = no such curve, though single readings can be large; an effect the other way counts as inactive or inconclusive.

SMILES	GCN5L2 inh	TrxR1 substrate	Sfp inh	rTrxR1 inhibitor	VDR inh	GLS inhibitor	VDR confirm	VDR FP fluor	VDR bla reporter	VDR viability	others
Cc1nnc(SCc2ccc(CC(=O)O)cc2)o1	n	n	n	n	n	n	x	x	x	x
O=C(O)CC1S/C(=N\N=C/c2ccccc2)N(c2ccc(O)cc2)C1=O (stereo not drawn)	n	n	n	n	n	n	x	x	x	x
O=C(Nc1cccc(Cl)c1)Nc1ccccc1C(=O)O	n	n	n	n	n	n	x	x	x	x
COc1c(O)cc2c(c1O)[C@@H]1O[C@H](CO)[C@@H](O)[C@H](O)[C@H]1OC2=O	n	n	n	n	n	n	x	x	x	x
Cc1nn(-c2ccccn2)c2c1-c1nc(N)sc1CC2	x	n	x	u	x	x	x	x	x	x
O=C(N[C@@H](Cc1ccccc1)C(=O)CCl)OCc1ccccc1	n	n	x	21µM	5.6µM	n	x	x	x	x	USP1 UbRho=26µM
O=C(O)c1cccnc1SC1CC(=O)N(c2ccccc2)C1=O (stereo not drawn)	n	n	n	n	n	n	x	x	x	x
CC1(CCc2ccccc2)NC(=S)N(c2ccc(Cl)cc2)N1 (stereo not drawn)	n	n	n	n	n	n	x	x	x	x
CC(=O)N(c1ccc2oc(=O)sc2c1)S(=O)(=O)c1cccc2cccnc12	n	n	n	n	u	n	x	x	x	x
CCCOC(=O)c1c(NC(=O)C2CCCO2)sc(C(=O)OC)c1C (stereo not drawn)	n	n	6.3µM	n	79µM	n	24	u	n	n
N#C/C(=C/c1ccc(Br)o1)C(N)=O	n	n	n	n	n	n	x	x	x	x
O=C(O)CCCNc1cc(N2CCN(C(=O)c3ccco3)CC2)c2noc3c2c1C(=O)c1ccccc1-3	n	n	n	n	n	u	x	x	x	x
Cc1cc(C)cc(NC(=O)c2ccc([N+](=O)[O-])o2)c1	n	n	n	n	n	n	x	x	x	x
CN1CCN(C(=O)c2sc(=S)n(-c3ccccc3)c2N)CC1	u	n	n	n	44.7µM	n	10.6	u	n	n
FC(F)(F)c1cccc(N2Cc3ccccc3C2)c1	n	n	n	n	n	n	x	x	x	x
Cc1ccc(-c2cc(C(=O)Nc3c(C)n(C)n(-c4ccccc4)c3=O)c3ccccc3n2)cc1	n	n	x	n	n	n	x	x	x	x
CCc1ccc(-n2nc3cc(C)c(N)cc3n2)cc1	n	n	56.2µM	n	u	n	7.08	12.6µM	n	n
CC(=C/c1ccccc1)/C=N/NC(=O)c1ccc2nc[nH]c2c1	n	n	n	n	n	n	x	x	x	x
CC(O)CNc1nc2c(c(=O)n(Cc3cccc(Cl)c3)c(=O)n2C)n1C (stereo not drawn)	n	n	n	n	n	n	x	x	x	x
Cc1cccc2c1c1ccc3c(c1n2C)C(=O)C=CC3=O	n	n	3.55µM	u	22.4µM	n	9.47	12.6µM	7.31µM	8.91µM
O=C(/C=C/c1cccc([N+](=O)[O-])c1)c1ccc2c(c1)OCCO2	n	n	n	n	u	n	12.6	12.6µM	u	u
COc1ccc(C2C=C(c3ccc(C)cc3)Nc3ncnn32)cc1 (stereo not drawn)	u	n	u	n	n	n	x	x	x	x
Cc1nc(NC(=O)c2ccc(Cl)cc2)sc1Cc1ccc2c(c1)OCO2	n	n	20µM	n	79µM	n	u	u	n	u
O=C(O)c1cc(Nc2cc(Cl)c3nonc3c2[N+](=O)[O-])ccc1O	n	n	45µM	1.8µM	3.5µM	n	2.7	u	n	n
Cc1[nH]n(-c2ncc(-c3ccccc3)s2)c(=O)c1C(c1ccc(Br)cc1)C(C#N)C#N (stereo not drawn)	u	n	56.2µM	31.6µM	35.5µM	u	7.52	u	u	n
SMILES	GCN5L2 inh	TrxR1 substrate	Sfp inh	rTrxR1 inhibitor	VDR inh	GLS inhibitor	VDR confirm	VDR FP fluor	VDR bla reporter	VDR viability	others
COc1cc2c(cc1OC)-c1cc3nc4ccccc4nc3n1C(C)(C)C2	u	x	u	x	7.1µM	x	20	u	u	n	USP1 UbRho=47µM
CCOC(=O)CNCCC(=O)c1ccc(Br)cc1	n	n	n	0.282µM	50.1µM	n	21.2	22.4µM	u	u
O=C1C(=O)c2c(C(=O)c3ccccc3)coc2-c2ccccc21	n[0.501 µM]	n	56.2µM	n	3.16µM	n	4.23	u	u	18.4µM
Fc1ccccc1CN1CCN(c2ncccn2)CC1	n	n	n	n	n	n	x	x	x	x
Cc1cc(C)cc(N=C2NC(=O)/C(=C/c3cccs3)S2)c1	n	n	n	n	n	n	x	x	x	x
COc1ccc2c(c1)CCc1c(C(=O)NCc3cccnc3)noc1-2	n	n	n	n	n	n	x	x	x	x
O=C(NC(=S)Nc1cccc(NC(=S)NC(=O)c2ccccc2)c1)c1ccccc1	x	n	x	n	n	n	x	x	x	x
O=C1C=CC2C(c3ccc4c(c3)OCO4)CC1N2Cc1ccccc1 (stereo not drawn)	n	n	n	n	u	n	x	x	x	x
Cc1oc2c(c1C(=O)c1ccccc1)C(=O)C(=O)c1ccccc1-2	n	u	50.1µM	n	u	n	2.51	3.16µM	20.6µM	3.36µM
O=C(O)CCn1c(=O)n(CCC(=O)O)c(=O)n(CCC(=O)O)c1=O	n	n	n	n	n	n	x	x	x	x
CC(Oc1ccccc1)C(=O)N[C@@H]1C(=O)N2C(C(=O)OCC3CCCCC3)C(C)(C)S[C@H]12 (stereo partly drawn)	x	n	x	n	x	x	x	x	x	x
COc1ccc(C(=O)/C=C/C(=O)N(CC(=O)NC2CCCCC2)Cc2ccc(F)cc2)c(O)c1	n	n	8.91µM	3.98µM	79.4µM	n	10.6	4.47µM	13µM	9.2µM
O=C(CSc1ccc([N+](=O)[O-])cc1)Nc1cccc(S(=O)(=O)Nc2ccccc2F)c1	n	n	44.7µM	n	79.4µM	n	18.9	22.4µM	n	n
O=[N+]([O-])c1c(Nc2ccccc2O)cc(Cl)c2nonc12	n	n	n	0.71µM	45µM	n	4.2	u	4.6µM	13µM
O=C1NCCN1CCNS(=O)(=O)c1ccccc1[N+](=O)[O-]	n	n	n	n	n	n	x	x	x	x

Screening results from PubChem.
